In PubChem BioAssay (NCATS):
Inconclusive results are not listed. Unmarked numbers belong to inactive results. Calls of active or inactive are those of the source. Calls come from the whole dose curve; as a rule, active = well fitted inhibition curve with a large enough effect; inconclusive = small, poorly fitted or top-dose-only effect; inactive = flat fitted curve, though single readings scatter.

Experiment: qHTS for Inhibitors of Plasmodium falciparum (7G8) proliferation (AID 504316); note: nearly all actives have a fitted effect of over 65% in size;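 for activity change, negative = inhibition: 0% = DMSO vehicle and -100% = 0.29 µM artemisinin full kill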
Settings: P. falciparum 7G8 in erythrocytes, SYBR Green DNA, 72 h; series mostly up to 6.7 µM; activity change, negative = inhibition: at the top concentration
Excerpt: Plasmodium falciparum is a virulent malarial parasite that kills 1-2 million people worldwide each year. Malaria not only inflicts tremendous suffering and morbidity on the human population, but has dramatically influenced the course of civilization with profound sociological and economic implications (Shah, S. 2010). Transmitted by mosquitoes, the sporozoite form of the parasite enters the blood stream to infect hepatocytes, where they become merozoites that infect red blood cells (erythrocytes). Within erythrocytes, merozoites begin a […] cycle of growth and division, after which the parasite is released to infect new red blood cells. Gametocytes, which form within erythrocytes as well, circulate in the bloodstream and are ingested by the mosquito, thereby completing the life cycle (see CDC website). To profile malarial lines for differential chemical responses and to identify inhibitors of malarial growth, an assay that measures P. falciparum growth and replication within erythrocytes was employed. This assay uses a DNA binding fluorescent dye (SYBR Green) to detect parasite DNA following cell lysis. Because mature erythrocytes lack DNA, only Plasmodium-derived DNA is detected. The P. falciparum line cp250, derived from a malarial isolate from Cambodia, (Mu, J., et al. 2010) was added to the panel of lines, Dd2, HB3, 7G8 and GB4 in this study. Laboratory of Assay Development and Screening Technology [ADST] and NIH Chemical Genomics Center [NCGC] Boston University, Chemistry Department, Center for Chemical Methodology and Library Development [CMLD-BU] NIH National Institute of Allergy and Infectious Diseases [NIAID]
ADST Assay Protocol Summary: The 1536-well SYBR Green viability assay was based on the method of Bennett et al (2004) and described previously in 1536-well format (Yuan J., et al. 2009). For screening 3 ul culture medium was dispensed into 1536 well black clear bottom plates (Aurora Biotechnologies) using a Multidrop Combi (Thermo Fisher Scientific Inc.), 23 nL compounds in DMSO were added by a pin transfer (Cleveland, P.H. and Koutz, P.J, 2005) using a pin tool-based delivery system (Kalypsys), and 5 ul of erythrocytes infected with P. falciparum one of five lines (cp250, Dd2, HB3, 7G8 or GB4, 0.3% parasitemia, 2.5% hematocrit final concentration) were added. The plates were incubated at 37C in a humidified incubator in 5% CO2 for 72 h, and 2 ul lysis buffer (20 mM Tris HCl, 10 mM EDTA, 0.16% saponin, 1.6% triton X, 10X SYBR Green I (supplied as 10,000X final concentration by Invitrogen) was added to each well. The plates were mixed for 25 sec with gentle shaking and incubated overnight at room temperature in the dark. The following morning, fluorescence intensity at 485(14) nm excitation and 535(25) nm emission wavelengths was measured on an EnVision (Perkin Elmer) plate reader. Plate reads were normalized relative to the control inhibitor (0.29 uM artemisinin) and vehicle (DMSO) wells present on each plate and then corrected by an algorithm using vehicle-only control plates at the beginning and end of the compound plate stack. References Shah, S. (2010). The Fever: how malaria has ruled humankind for 500,000 years. New York, Sarah Crichton Books. CDC web site, http://www.cdc.gov/malaria/about/biology/index.html Mu, J., Myers, R.A., Jiang, H., Liu, S., Ricklefs, S., Waisberg, M., Chotivanich, K., Wilairatana, P., Krudsood, S., White, N.J., et Plasmodium falciparum genome-wide scans for positive selection, recombination hot spots and resistance to antimalarial drugs Nature Genetics 2010, 42, pp 268-271 Bennett TN, Paguio, M., Gligorijevic, B., Seudieu, C., Kosar, A. D., Davidson, E., and Roepe, P. D. Novel, rapid, and inexpensive cell-based quantification of antimalarial drug efficacy Antimicrobial Agents Chemother. 2004, 48(5): pp 1807-10 Yuan J, Johnson RL, Huang RL, Wichterman J, Jiang HY, Hayton K, Fidock DA, Wellems TE, Inglese J, Austin CP, Su XZ. […]
Potency is the fitted concentration of half-maximal effect.

SMILES | Potency | activity change, negative = inhibition [%]
O=C1CCCC2=C1[C@H]1O[C@](CCCCN3C(=O)c4ccccc4C3=O)(Cc3c1ccc1ccccc31)O2 | 1.69 µM (active) | –
COC(=O)C1=C(C)N(CC2CC2)C(=NCCc2cccnc2)NC1c1ccccc1 (stereo not given) | – | 0.51
COCCN1C(=O)N[C@@H](CCc2ccccc2)[C@H](C(C)=O)[C@H]1C | inactive | –
CCOC(=O)[C@@]1([C@@H](NC(=O)OC)c2cccc(C)c2)CCCC1=O | – | 10.4
COC(=O)C12C[C@H](C)C3C(C)C(c4ccccc4C31)N2C(=O)C(F)(F)F (stereo not given in full) | – | 2.54
COC(=O)N1[C@H]2CC[C@@]3(C)CC(=O)C[C@]1(C)C3c1ccccc12 | – | 0.614
COC(=O)C1=C(C(=O)OC)[C@@H]2N(C)c3ccccc3[C@@]23C[C@@H](C(=O)OC)N(C(=O)c2ccc(Br)cc2)C3=N1 | inactive | –
COC(=O)c1ccc(CN2C(=O)[C@]3(O[C@H](C)CC4=CCCC43)c3c(Br)cccc32)cc1 (stereo not given in full) | – | -13.8
COC(=O)c1ccc(CN2C(=O)[C@]3(OCCC=C[C@@H]3C)c3ccccc32)cc1 | – | -7.84
COC(=O)C1=C(C(=O)OC)[C@@H]2Nc3ccccc3[C@@]23C[C@@H](C(=O)OC)N(C(=O)Nc2ccccc2F)C3=N1 | – | -5.81
COC(=O)[C@H]1O[C@@H](c2cc(OC)c(C)c(OC)c2O)[C@H](C)[C@@H](O)[C@@H]1C | – | 2.34
CC(=O)OC[C@H]1O[C@H](CC=NO[C@@H](C)c2cc(-c3c(C)cc(C)cc3C)no2)C=C[C@@H]1OC(C)=O | – | -2.19
CCO[C@H](c1cc(OC)cc([N+](=O)[O-])c1OC)[C@H](C)[C@@H](OC)[C@H](C)C=CCC(=O)OC | – | -3.48
C=C(C)[C@@H]1CC2=C(OC)C(CC=C(C)C)(CC=C(C)C)C(=O)C(C(=O)c3ccccc3)=C2O1 | 1.69 µM (active) | –
CC1=C(C)CC(c2ccccc2)C(C(=O)c2ccccc2O)C1 (stereo not given) | – | -0.73
COC(=O)C1=C(C)N(Cc2ccccc2)C(=S)NC1c1ccc(Br)cc1 (stereo not given) | – | -15.2
COC(=O)C1=C2C=C(C)CC(C)N2C(=O)NC1c1ccccc1 (stereo not given) | – | -2.63
CCN1C(=NCc2ccc(OC)cc2)N[C@@H](CCc2ccccc2)[C@H](C(=O)NCc2ccc(OC)cc2)[C@H]1C | – | -11.5
Cc1c(O)c(=O)c2ccccc2n1C | – | 1.99
COC(=O)CC=C1c2ccc3c(c2[C@@H](OC)[C@@H]1C)OCO3 | – | -18.2

SMILES | Potency | activity change, negative = inhibition [%]
CCOC(=O)[C@@]1([C@@H](NC(=O)OC)c2ccccc2)CCCC1=O | – | 1.99
C=CCN1c2ccccc2[C@]23C[C@@H](C(=O)OC)N(C(=O)Nc4ccc(C(F)(F)F)cc4)C2=NC(C(=O)OC)=C(C(=O)OC)[C@H]13 | – | 9.48
C=CC[C@@](C(C)=O)(C(=O)OC)[C@@H](NC(=O)OC(C)(C)C)c1ccccc1 | – | -0.887
Cn1c(-c2ccccc2)c(O)c(=O)c2ccccc21 | – | 2.13
CC12C=C(C=Cc3ccc(Br)cc3)C(C)(C1)[C@H](c1ccc(Br)cc1)CC2=O (stereo not given in full) | 1.69 µM (active) | –
COc1cccc(CO[C@H]2C=C[C@@H](c3ccccc3)O[C@H]2CBr)c1 | – | -14.2
C[C@@H]1C=CCCO[C@]12C(=O)N(Cc1ccccc1C(F)(F)F)c1ccccc12 | – | -17.2
CC(=O)OC[C@H]1O[C@H](CCON=C(C)CCN2CCc3nc(-c4ccccc4)c(-c4ccccc4)cc3C2)C=C[C@H]1OC(C)=O | 1.51 µM (active) | –
COC(=O)C1=C(C)N(Cc2ccccc2)C(=NCC2CC2)NC1c1ccc(Br)cc1 (stereo not given) | – | -12.5
C=CCNC(=O)N1CCc2nc(-c3ccccc3)c3c(c2C1)CO[C@@H](C)C3 | – | -18.8
COC(=O)[C@@H]1CC[C@H](C)[C@@H](c2ccc(C)cc2)N1C(=O)c1ccc(C=NOC[C@@H](O)[C@H]2O[C@@H]3OC(C)(C)O[C@H]3[C@@H]2O)cc1 | 1.2 µM (active) | –
CCN1C(=NCCc2cccnc2)NC(CCc2ccccc2)C(C(=O)OC)=C1C (stereo not given) | – | -5.53
COC(=O)C1=C(C(=O)OC)[C@@H]2N(C)c3ccccc3[C@@]23C[C@@H](C(=O)OC)N(C(=O)Nc2cccc(C#N)c2)C3=N1 | – | 7.14
CCc1cc2c(nc1CC)CCN(CCC(C)=NOC[C@@H](O)[C@H]1O[C@@H]3OC(C)(C)O[C@H]3[C@@H]1O)C2 | 1.69 µM (active) | –
C=CCN1C(=O)CC[C@@]23C1=NC(C(=O)OC)=C(C(=O)OC)[C@@H]2N(C)c1ccccc13 | – | 0.143
COc1ccc(NC(=O)N2CCc3nc(-c4ccccc4)c4c(c3C2)CO[C@@H](C)C4)cc1 | inactive | –
CCN1C(=O)[C@@H]2[C@H]3[C@H](O)[C@H](O)CC(=NOC[C@@H](O)[C@H]4O[C@@H]5OC(C)(C)O[C@H]5[C@@H]4O)[C@@H]3CC[C@H]2C1=O | – | -1.43
CC(=O)[C@@H]1[C@@H](C)N(Cc2ccccc2)C(=O)N[C@H]1c1ccccc1 | – | -14.1
COC(=O)N[C@@H](c1cccc(F)c1)[C@]1(C(=O)OC)CCCC1=O | – | -1.45
C=C(C)C(O)C=Cc1ccc(C(F)(F)F)cc1 (stereo not given) | – | -5.17
